According to PubChem BioAssay (NCATS):
Results filed as inconclusive are left out. A call without a number means that no potency is given here. Calls of active or inactive are those of the source. Calls come from the whole dose curve; as a rule, active = well fitted curve in the direction sought with a large enough effect; inconclusive = small, poorly fitted or top-dose-only effect, or another doubt; inactive = no such curve, though single readings can be large; an effect the other way counts as inactive or inconclusive.

biological target: Rap guanine nucleotide exchange factor 3 (Homo sapiens) (UniProt O95398); assay: Confirmatory qHTS for antagonist of cAMP-regulated guanine nucleotide exchange factor 3 (EPAC1) (AID 1645880); details: EPAC1 Rap1B-BODIPY-GDP exchange, fluorescence; series mostly up to 115 µM; note: nearly all actives have a fitted effect of over 55% in size
In short: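 Nucleotide exchange uses 100 nM EPAC1, 250 nM RAP1B-BODIPY-GDP and 50 uM GDP, with compounds in a concentration-titration series. After 5 min at room temperature, fluorescence (480 nm ex/540 nm em) is read every 5 min for 30 min. Data are normalized to control ATA and DMSO.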
Potency is the fitted concentration of half-maximal effect.

Rap guanine nucleotide exchange factor 3 (Homo sapiens), sequence (O95398 whole entry, looked up): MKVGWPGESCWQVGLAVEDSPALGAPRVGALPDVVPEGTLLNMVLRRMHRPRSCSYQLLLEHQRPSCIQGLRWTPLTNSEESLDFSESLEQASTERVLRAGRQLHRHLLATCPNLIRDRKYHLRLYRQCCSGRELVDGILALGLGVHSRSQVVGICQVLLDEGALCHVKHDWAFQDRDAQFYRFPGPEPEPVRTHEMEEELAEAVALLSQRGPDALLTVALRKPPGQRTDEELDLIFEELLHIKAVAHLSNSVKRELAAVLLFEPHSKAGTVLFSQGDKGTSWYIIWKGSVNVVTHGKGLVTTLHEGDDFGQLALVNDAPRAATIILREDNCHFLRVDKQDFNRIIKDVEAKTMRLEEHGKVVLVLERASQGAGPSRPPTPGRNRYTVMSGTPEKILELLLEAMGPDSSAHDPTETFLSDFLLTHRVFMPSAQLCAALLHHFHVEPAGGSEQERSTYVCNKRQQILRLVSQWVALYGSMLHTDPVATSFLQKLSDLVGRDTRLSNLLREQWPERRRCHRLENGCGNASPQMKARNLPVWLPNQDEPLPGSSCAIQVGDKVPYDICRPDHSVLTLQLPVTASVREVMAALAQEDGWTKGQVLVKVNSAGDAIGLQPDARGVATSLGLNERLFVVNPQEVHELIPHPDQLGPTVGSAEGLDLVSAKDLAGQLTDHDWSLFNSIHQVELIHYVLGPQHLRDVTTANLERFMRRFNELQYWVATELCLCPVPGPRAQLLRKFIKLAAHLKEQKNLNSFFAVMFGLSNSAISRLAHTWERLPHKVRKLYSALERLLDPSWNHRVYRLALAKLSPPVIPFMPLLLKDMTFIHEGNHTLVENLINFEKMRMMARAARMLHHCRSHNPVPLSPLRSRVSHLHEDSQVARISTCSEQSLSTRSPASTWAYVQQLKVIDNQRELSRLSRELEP

Compound	Potency
O=C1CSC2(C(=O)N(Cc3cccc(C(F)(F)F)c3)c3ccccc32)N1c1ccc(F)c(F)c1 (stereo not given)	inactive
O=c1oc2ccccc2nc1/C=C(O)/C=C\c1ccccc1	inactive
Cc1cccn2c(=O)cc(CSc3nnc(NC(=O)COc4ccccc4)s3)nc12	67.5 µM (active)
CC(=O)NC(CCS(C)(=O)=O)C(=O)Nc1cccc(C)c1C (stereo not given)	inactive
Nc1ccc(-c2c3ccc(=O)cc-3oc3cc(O)ccc23)c(C(=O)O)c1	inactive
COc1ccc(C(=O)N2CCc3cc(OC)c(OC)cc3C2c2ccc(OC)c(OC)c2)cc1 (stereo not given)	inactive
O=C(c1ccc2c(c1)N(Cc1ccccc1)CCS2)N1CCCCC1	inactive
Cc1cccc(CN2[C@@H](CC(C)C)COCCS2(=O)=O)c1	inactive
COc1c(-c2ccccc2)oc2c(ccc3occc32)c1=O	inactive
C=CCc1cc(/C=C/c2nc(O)c([N+](=O)[O-])c(=O)[nH]2)cc(OC)c1O	33.8 µM (active)
CC(=O)N(/N=C1/C(=O)Nc2ccccc21)c1ccccc1	67.5 µM (active)
CNC(=O)NC(=O)C(NC1CCCc2ccccc21)c1ccccc1 (stereo not given)	inactive
COc1cnc(-c2ccccn2)nc1Oc1c(C)cccc1C	inactive
O=c1ccc(-c2ccccc2)nn1Cc1c(F)cccc1Cl	inactive
Cn1c(N)c(C(=O)COC(=O)COc2ccccc2C#N)c(=O)n(C)c1=O	inactive
O=c1oc2cc(O)ccc2cc1-c1nc2ccccc2o1	inactive
CCn1c2ccccc2c2nnc(SCC(=O)N(C)C3CCS(=O)(=O)C3)nc21 (stereo not given)	inactive
COc1cccc(CC(=O)Nc2ccc(S(=O)(=O)Nc3nccs3)cc2)c1	inactive
Cc1ccc2nc(NC(=O)CSc3ncnc4c3oc3ccccc34)sc2c1	inactive
O=C1NC(=O)C2(N1)C(=O)c1cccc3cccc2c13 (stereo not given)	inactive
O=C(NC1CCC(O)CC1)c1cccc2cccnc12 (stereo not given)	inactive
Nc1nnc(-c2cccc(F)c2)s1	inactive
COc1cc(/C=C2\SC(=S)N(NS(=O)(=O)c3ccc(C)cc3)C2=O)cc(OC)c1OC	26.9 µM (active)
O=C(CC[C@H]1O[C@@H](n2ccc(=O)[nH]c2=O)[C@H](O)[C@@H]1O)NCc1cccc2ccccc12	inactive
CSc1nc(N2CCOCC2)c2c3c(sc2n1)CCCC3	inactive

biological target: Rap guanine nucleotide exchange factor 3 (Homo sapiens) (UniProt O95398); assay: Confirmatory qHTS for agonist of cAMP-regulated guanine nucleotide exchange factor 3 (EPAC1) (AID 1645881); details: EPAC1 Rap1B BODIPY-GDP exchange fluorescence; series mostly up to 154 µM; note: nearly all actives have a fitted effect of over 75% in size

Compound	Potency
CCN(CC)C(=S)Oc1c(Cl)cccc1Cl	inactive
O=C1CSC2(C(=O)N(Cc3cccc(C(F)(F)F)c3)c3ccccc32)N1c1ccc(F)c(F)c1 (stereo not given)	inactive
O=c1oc2ccccc2nc1/C=C(O)/C=C\c1ccccc1	inactive
Cc1cccn2c(=O)cc(CSc3nnc(NC(=O)COc4ccccc4)s3)nc12	inactive
C/C(C/C(C)=C1/SC(=S)NC1=O)=C1\SC(=S)NC1=O	inactive
CC(=O)NC(CCS(C)(=O)=O)C(=O)Nc1cccc(C)c1C (stereo not given)	inactive
Nc1ccc(-c2c3ccc(=O)cc-3oc3cc(O)ccc23)c(C(=O)O)c1	100 µM (active)
COc1ccc(C(=O)N2CCc3cc(OC)c(OC)cc3C2c2ccc(OC)c(OC)c2)cc1 (stereo not given)	inactive
Cc1ccc2c(c1)CCCN2C(=O)c1cc(C)c(C)s1	inactive
COc1ccc([N+](=O)[O-])cc1NC(=S)Nc1ccccc1	inactive
O=C(c1ccc2c(c1)N(Cc1ccccc1)CCS2)N1CCCCC1	inactive
Cc1nc(Cl)sc1C(=O)NC(C)c1ccc(Cl)cc1 (stereo not given)	inactive
Cc1cccc(CN2[C@@H](CC(C)C)COCCS2(=O)=O)c1	inactive
CN(CC(=O)O)c1ccc(/C=C/c2ccnc3ccccc23)cc1	inactive
COc1c(-c2ccccc2)oc2c(ccc3occc32)c1=O	inactive
C=CCc1cc(/C=C/c2nc(O)c([N+](=O)[O-])c(=O)[nH]2)cc(OC)c1O	inactive
CO/N=C/c1ccc(Sc2ccccc2)c([N+](=O)[O-])c1	inactive
CCN(CC)c1ccc2cc(-c3nnc(Nc4ccc(C)cc4)s3)c(=O)oc2c1	112 µM (active)
CC(=O)N(/N=C1/C(=O)Nc2ccccc21)c1ccccc1	inactive
CNC(=O)NC(=O)C(NC1CCCc2ccccc21)c1ccccc1 (stereo not given)	inactive

Compound	Potency
CN1CCN(CCC(=O)Nc2ccc(Cl)cc2)CC1	inactive
COc1cnc(-c2ccccn2)nc1Oc1c(C)cccc1C	inactive
O=c1ccc(-c2ccccc2)nn1Cc1c(F)cccc1Cl	inactive
Cn1c(N)c(C(=O)COC(=O)COc2ccccc2C#N)c(=O)n(C)c1=O	inactive
O=c1oc2cc(O)ccc2cc1-c1nc2ccccc2o1	100 µM (active)
CCn1c2ccccc2c2nnc(SCC(=O)N(C)C3CCS(=O)(=O)C3)nc21 (stereo not given)	inactive
COc1cccc(CC(=O)Nc2ccc(S(=O)(=O)Nc3nccs3)cc2)c1	inactive
O=C(c1ccco1)N(CCC(c1ccccc1)c1ccco1)Cc1ccco1 (stereo not given)	inactive
CN(C)CCNC(=O)c1cccc(-c2cnc3c(NC=O)cc(-c4cccc(C(F)(F)F)c4)cn23)c1	inactive
Cc1ccc2nc(NC(=O)CSc3ncnc4c3oc3ccccc34)sc2c1	inactive
O=C1NC(=O)C2(N1)C(=O)c1cccc3cccc2c13 (stereo not given)	112 µM (active)
O=C(NC1CCC(O)CC1)c1cccc2cccnc12 (stereo not given)	inactive
Nc1nnc(-c2cccc(F)c2)s1	inactive
C1=Cc2ccccc2/C1=C\c1ccc2c(c1)OCO2	inactive
COc1cc(/C=C2\SC(=S)N(NS(=O)(=O)c3ccc(C)cc3)C2=O)cc(OC)c1OC	inactive
Oc1ccc(-c2c(-c3ccsc3)sc3ccccc23)cc1	inactive
O=C(CC[C@H]1O[C@@H](n2ccc(=O)[nH]c2=O)[C@H](O)[C@@H]1O)NCc1cccc2ccccc12	inactive
CSc1nc(N2CCOCC2)c2c3c(sc2n1)CCCC3	inactive
C=CCOc1ccc(Br)cc1/C=C1/SC(=Nc2ccc(C(=O)O)cc2)NC1=O	inactive
CN1CCN(C(CNC(=O)c2ccc(Br)o2)c2ccc(F)cc2)CC1 (stereo not given)	inactive
